Reference: the supplement of paper PMC11417369
Over roughly 25,000 sequences, “ln(normalized median fluorescence intensity)” has its median near 9.7; the highest 2% begin near 11. Shown is part of a subset that was picked to be rich in the highest values.

tested on: PfAP2-HC AP2 domain (GST-tagged); test: gcPBM binding intensity (ln(normalized median fluorescence intensity)); higher = stronger DNA binding
Procedure, shortened: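 Binding of GST-tagged P. falciparum DNA-binding domains, expressed in E. coli and used at about 25 μg on average, was carried out for 1 h in 1× PBS containing 1% milk, 0.2 mg/ml BSA, 0.5% salmon testes DNA and 0.03% Triton X-100. The target was an Agilent 4 × 180k array of primer-extended double-stranded 36-bp intergenic genomic probes plus negative controls, read with Alexa488 anti-GST antibody at 488 nm. Binding intensity is the highest Masliner-normalised natural-log median intensity across replicate spots of either probe orientation.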

Sequence | gcPBM binding intensity (ln)
AAAAAAAAAAGACACACACACACAAATACATACACA [CACACA_site6472] | 10.8
ACATATACAAAACACACACACAACGTTTTAATAAAT [CACACA_site1979] | 10.7
AATTAAATTACTTATACACACATAAAATGCCTGTAT [CACACA_site6597] | 9.84
TACAAAATGGGGAACACACACATATATATATATATA [CACACA_site3844] | 9.99
AGCATATTATCATATTGTACATATTATAATATATAT [XGTACX_site3907] | 9.69
TATATACACCCACATACACACAAATAAAAAAACACC [CACACA_site3414] | 10.5
CAATCAAAGAAACACACACACACCTAAACATAAAAG [CACACA_site2756] | 11.7
AATAAGCAGAAACACACACACAAAAAAAAAAAAAAA [CACACA_site719] | 10.1
TTATATATTTTTAGGTGTACTTTTTTTTTTTTTTTT [XGTACX_site8164] | 9.54
TATATATCAATATACACACACACATATTTATTTATA [CACACA_site6858] | 10.4
GCATAAGAAATAAATAGTACACACATAGACACACAC [XGTACX_site3095] | 11.3
CATATATTTTGAAACACACACATATATAATATACAT [CACACA_site1158] | 10.4
ATGCATATATTTATGTGTACATATATTTGTAGGGGG [XGTACX_site6063] | 11.2
TAAATACAGACATATACACACATATATATATATATA [CACACA_site4382] | 9.75
AAAAAAAACAGACACACACACAAATATATAAAAATA [CACACA_site1172] | 10.6
TAATAGAATATGATGGTGCAGCAGTCTTATTTTTCA | 9.61
CACAGACACGGACACACACACACACCCATATATATA [CACACA_site4354] | 11.3
AATTTGTTGAAACACACACACACATACATATATATA [CACACA_site2287] | 11.3

Sequence | gcPBM binding intensity (ln)
AAATAAAAAGGGTGCACACAAAAATATATATATATA [CACACA_site1728] | 9.94
CATACCTATAGACACACACACACACGCACGCACAAA [CACACA_site6374] | 10.4
ATATAGATCAGACACACACACATGTTTTAAAACTAT [CACACA_site6186] | 10.9
CATACATACATACATACACACATACATATGTATTTA [CACACA_site5384] | 9.99
TGCACAAAATTATGCACACACCTAAAATTAATTTTT [CACACA_site5596] | 9.8
ATTAAATACATTAACACACACACAAATATATACATA [CACACA_site2881] | 10.7
TGTACATATATATAATATATATATCATCATATTTTC [CACACA_negctrl_site1750] | 9.69
ACATATACAAGACACACACACAACGTTTTAATAAAT [CACACA_site7017] | 11.2
AAAAAAAAAAAAAACACACACACACCCAAATACATA [CACACA_site708] | 10.5
CATATAAATAAATACACACACACACGCCTTATAATT [CACACA_site7830] | 11.6
TATATTTTTATAATAACACACGATATATGTTTAGGA [CACACA_site1283] | 9.63
CATATACACGAACACACACACACACGCACAAAAAAA [CACACA_site6376] | 10.6
ACAAAAAAAATAAGCACACATATATATATATATATA [CACACA_site816] | 9.91
ACAAAAAAAAAAAAAATACACACACATAAAAAAAAA [TGCATGCA_negctrl_site333] | 10.2
GATTATTTTATAAGTACACACATTTATCTATAATAA [CACACA_site7256] | 9.69
TATATATATATTTATACACACACATATATTTATATA [CACACA_site8054] | 10.1
TATCATTGTTCATGCTTGCACTTTTGTTACTGTTCC [GTGCAC_site9425] | 9.87
ATTAAATAAAAAAACACACACATATATACATATATA [CACACA_site3445] | 10.6
